# Changes are numbered by the printed parent chain.
# Assays:
# Test in all cases: HT-SELEX; high values mean tight binding
# Conditions in all cases: protein: recombinant; vector His6-GST; dsDNA, one strand shown
# SALL4 ZFC4 WT (HT-SELEX) = target: T1, SALL4 ZFC4 WT (HT-SELEX) (Mus musculus, UniProt Q8BX22 870-940)
# T1 sequence: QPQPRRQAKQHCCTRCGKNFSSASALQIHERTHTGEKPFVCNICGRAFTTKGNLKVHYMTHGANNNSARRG
# In short: (§1)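 Library DNA (1.5 µg in cycle one, 200 ng in later cycles) was incubated with 1 µg of purified recombinant mouse SALL4 zinc finger cluster 4, residues 870–940, in 100 µl buffer (10 mM Tris–HCl pH 7.5, 50 mM NaCl, poly(dI-dC), DTT) at room temperature for 10 min. Up to 6 rounds of Ni2+ bead capture, washing, PCR amplification and reselection were run in triplicate. Reads from MiSeq sequencing were scanned for 6-mers. For each canonical k-mer, binding signal is its read fraction as fold change versus the original random library.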
# [1] = target: T2, SALL4 ZFC4 R900W (HT-SELEX) (Mus musculus, UniProt Q8BX22 870-940, R900W)
# T2 sequence: T1 sequence with R31W
# In short: as §1
# [2] = target: T3, SALL4 ZFC4 G921D (HT-SELEX) (Mus musculus, UniProt Q8BX22 870-940, G921D)
# T3 sequence: T1 sequence with G52D
# In short: as §1
Sequence,binding signal (SALL4 ZFC4 WT (HT-SELEX)),binding signal [1],binding signal [2]
CACGGA,0.395 ± 0.0417 fold-change vs cycle 0,0.459 ± 0.0312 fold-change vs cycle 0,0.571 ± 0.0613 fold-change vs cycle 0
ATACGG,0.67 ± 0.0205 fold-change vs cycle 0,0.767 ± 0.0197 fold-change vs cycle 0,0.808 ± 0.0319 fold-change vs cycle 0
ACTACA,1.29 ± 0.0616 fold-change vs cycle 0,1.42 ± 0.0632 fold-change vs cycle 0,1.34 ± 0.0704 fold-change vs cycle 0
AACATA,2.08 ± 0.152 fold-change vs cycle 0,1.96 ± 0.129 fold-change vs cycle 0,1.76 ± 0.196 fold-change vs cycle 0
AGATCT,1.31 ± 0.115 fold-change vs cycle 0,1.45 ± 0.063 fold-change vs cycle 0,1.47 ± 0.0799 fold-change vs cycle 0
CATCGG,0.364 ± 0.0112 fold-change vs cycle 0,0.442 ± 0.0135 fold-change vs cycle 0,0.568 ± 0.0586 fold-change vs cycle 0
TGCGAA,0.447 ± 0.0325 fold-change vs cycle 0,0.488 ± 0.0122 fold-change vs cycle 0,0.618 ± 0.0628 fold-change vs cycle 0
AACACT,1.28 ± 0.027 fold-change vs cycle 0,1.39 ± 0.0403 fold-change vs cycle 0,1.33 ± 0.0261 fold-change vs cycle 0
CTTACC,0.909 ± 0.0427 fold-change vs cycle 0,1.06 ± 0.0534 fold-change vs cycle 0,1.02 ± 0.0246 fold-change vs cycle 0
AGAAAT,2.29 ± 0.182 fold-change vs cycle 0,2.02 ± 0.161 fold-change vs cycle 0,1.78 ± 0.161 fold-change vs cycle 0
CCCCTA,0.489 ± 0.0364 fold-change vs cycle 0,0.584 ± 0.015 fold-change vs cycle 0,0.638 ± 0.0291 fold-change vs cycle 0
CTAGTC,0.766 ± 0.0364 fold-change vs cycle 0,0.918 ± 0.0254 fold-change vs cycle 0,0.941 ± 0.0142 fold-change vs cycle 0
AATTCC,1.34 ± 0.0764 fold-change vs cycle 0,1.36 ± 0.0844 fold-change vs cycle 0,1.31 ± 0.0693 fold-change vs cycle 0
AGTAGA,1.33 ± 0.0604 fold-change vs cycle 0,1.54 ± 0.0844 fold-change vs cycle 0,1.41 ± 0.124 fold-change vs cycle 0
CACACC,0.375 ± 0.0351 fold-change vs cycle 0,0.468 ± 0.0362 fold-change vs cycle 0,0.561 ± 0.0498 fold-change vs cycle 0
CCACTC,0.468 ± 0.0131 fold-change vs cycle 0,0.5154 ± 0.00212 fold-change vs cycle 0,0.62 ± 0.0734 fold-change vs cycle 0
CAGGTC,0.406 ± 0.041 fold-change vs cycle 0,0.487 ± 0.0258 fold-change vs cycle 0,0.603 ± 0.0536 fold-change vs cycle 0
CAAAAG,1.03 ± 0.0267 fold-change vs cycle 0,1.17 ± 0.0219 fold-change vs cycle 0,1.153 ± 0.00875 fold-change vs cycle 0
GTTTCA,1.26 ± 0.0534 fold-change vs cycle 0,1.32 ± 0.0266 fold-change vs cycle 0,1.31 ± 0.0949 fold-change vs cycle 0
TGGGAA,0.795 ± 0.0577 fold-change vs cycle 0,0.859 ± 0.0429 fold-change vs cycle 0,0.877 ± 0.0259 fold-change vs cycle 0

Sequence,binding signal (SALL4 ZFC4 WT (HT-SELEX)),binding signal [1],binding signal [2]
ACCCTG,0.474 ± 0.0232 fold-change vs cycle 0,0.563 ± 0.034 fold-change vs cycle 0,0.648 ± 0.0451 fold-change vs cycle 0
AATCTG,1.22 ± 0.0563 fold-change vs cycle 0,1.28 ± 0.0883 fold-change vs cycle 0,1.25 ± 0.0941 fold-change vs cycle 0
AAGCTA,1.18 ± 0.0764 fold-change vs cycle 0,1.3 ± 0.0578 fold-change vs cycle 0,1.28 ± 0.0869 fold-change vs cycle 0
AAAGCC,0.465 ± 0.0355 fold-change vs cycle 0,0.543 ± 0.0413 fold-change vs cycle 0,0.65 ± 0.0602 fold-change vs cycle 0
TTTAAA,2.46 ± 0.106 fold-change vs cycle 0,2.33 ± 0.125 fold-change vs cycle 0,2.04 ± 0.174 fold-change vs cycle 0
ACTGGA,0.84 ± 0.022 fold-change vs cycle 0,0.993 ± 0.0196 fold-change vs cycle 0,1.01 ± 0.0605 fold-change vs cycle 0
ATTCTA,2.06 ± 0.0756 fold-change vs cycle 0,2.07 ± 0.113 fold-change vs cycle 0,1.81 ± 0.213 fold-change vs cycle 0
CAGGAC,0.423 ± 0.0322 fold-change vs cycle 0,0.487 ± 0.0192 fold-change vs cycle 0,0.578 ± 0.0205 fold-change vs cycle 0
ATGGTC,0.721 ± 0.0351 fold-change vs cycle 0,0.8234 ± 0.00272 fold-change vs cycle 0,0.902 ± 0.0335 fold-change vs cycle 0
GAGACA,0.735 ± 0.0463 fold-change vs cycle 0,0.867 ± 0.0277 fold-change vs cycle 0,0.933 ± 0.0384 fold-change vs cycle 0
GATCTA,1.25 ± 0.0377 fold-change vs cycle 0,1.36 ± 0.0544 fold-change vs cycle 0,1.41 ± 0.0811 fold-change vs cycle 0
CTAACA,1.32 ± 0.0481 fold-change vs cycle 0,1.48 ± 0.0428 fold-change vs cycle 0,1.41 ± 0.0893 fold-change vs cycle 0
ACGGAT,0.764 ± 0.0238 fold-change vs cycle 0,0.855 ± 0.00544 fold-change vs cycle 0,0.887 ± 0.0254 fold-change vs cycle 0
AAGAAA,2.03 ± 0.13 fold-change vs cycle 0,2.08 ± 0.193 fold-change vs cycle 0,1.78 ± 0.233 fold-change vs cycle 0
GATTGA,1.34 ± 0.0367 fold-change vs cycle 0,1.46 ± 0.0217 fold-change vs cycle 0,1.43 ± 0.0387 fold-change vs cycle 0
CTGAGA,0.788 ± 0.03 fold-change vs cycle 0,0.922 ± 0.033 fold-change vs cycle 0,0.951 ± 0.0498 fold-change vs cycle 0
TGCAAA,1 ± 0.0674 fold-change vs cycle 0,0.975 ± 0.0411 fold-change vs cycle 0,1.03 ± 0.0183 fold-change vs cycle 0
ATTCCG,0.646 ± 0.0192 fold-change vs cycle 0,0.697 ± 0.0273 fold-change vs cycle 0,0.798 ± 0.0236 fold-change vs cycle 0
ACTGTA,1.35 ± 0.031 fold-change vs cycle 0,1.49 ± 0.0592 fold-change vs cycle 0,1.38 ± 0.111 fold-change vs cycle 0
CGTACC,0.409 ± 0.0203 fold-change vs cycle 0,0.467 ± 0.0146 fold-change vs cycle 0,0.564 ± 0.0582 fold-change vs cycle 0

Sequence,binding signal (SALL4 ZFC4 WT (HT-SELEX)),binding signal [1],binding signal [2]
CTTGTC,0.741 ± 0.0177 fold-change vs cycle 0,0.888 ± 0.0216 fold-change vs cycle 0,0.915 ± 0.0332 fold-change vs cycle 0
CCTTTA,1.31 ± 0.0506 fold-change vs cycle 0,1.47 ± 0.0755 fold-change vs cycle 0,1.33 ± 0.0771 fold-change vs cycle 0
GCTAAC,0.704 ± 0.0424 fold-change vs cycle 0,0.792 ± 0.0586 fold-change vs cycle 0,0.89 ± 0.0355 fold-change vs cycle 0
CAACCG,0.334 ± 0.0164 fold-change vs cycle 0,0.389 ± 0.015 fold-change vs cycle 0,0.509 ± 0.0746 fold-change vs cycle 0
CTGGTA,0.8022 ± 0.00263 fold-change vs cycle 0,0.908 ± 0.0333 fold-change vs cycle 0,0.954 ± 0.0144 fold-change vs cycle 0
GGAGGA,0.577 ± 0.0578 fold-change vs cycle 0,0.669 ± 0.0435 fold-change vs cycle 0,0.733 ± 0.0247 fold-change vs cycle 0
CGATGA,0.734 ± 0.0173 fold-change vs cycle 0,0.797 ± 0.0326 fold-change vs cycle 0,0.875 ± 0.0214 fold-change vs cycle 0
AAACCG,0.532 ± 0.0183 fold-change vs cycle 0,0.604 ± 0.0163 fold-change vs cycle 0,0.705 ± 0.0593 fold-change vs cycle 0
ATAATG,2.28 ± 0.148 fold-change vs cycle 0,2.02 ± 0.123 fold-change vs cycle 0,1.81 ± 0.182 fold-change vs cycle 0
TATCCA,1.41 ± 0.0597 fold-change vs cycle 0,1.44 ± 0.0638 fold-change vs cycle 0,1.34 ± 0.0962 fold-change vs cycle 0
GACTCC,0.5 ± 0.00838 fold-change vs cycle 0,0.594 ± 0.00754 fold-change vs cycle 0,0.705 ± 0.0401 fold-change vs cycle 0
ACCAAA,1.09 ± 0.0301 fold-change vs cycle 0,1.17 ± 0.0218 fold-change vs cycle 0,1.18 ± 0.044 fold-change vs cycle 0
TGCCAA,0.456 ± 0.0199 fold-change vs cycle 0,0.502 ± 0.00872 fold-change vs cycle 0,0.652 ± 0.0602 fold-change vs cycle 0
ATCTCC,0.945 ± 0.0285 fold-change vs cycle 0,1.04 ± 0.0372 fold-change vs cycle 0,1.06 ± 0.0438 fold-change vs cycle 0
ATCAGC,0.664 ± 0.0167 fold-change vs cycle 0,0.738 ± 0.048 fold-change vs cycle 0,0.836 ± 0.0337 fold-change vs cycle 0
ATCAAG,1.41 ± 0.0614 fold-change vs cycle 0,1.55 ± 0.0618 fold-change vs cycle 0,1.47 ± 0.0828 fold-change vs cycle 0
ATGACC,0.806 ± 0.0726 fold-change vs cycle 0,0.891 ± 0.0488 fold-change vs cycle 0,0.947 ± 0.065 fold-change vs cycle 0
AGGCTC,0.313 ± 0.0334 fold-change vs cycle 0,0.399 ± 0.014 fold-change vs cycle 0,0.546 ± 0.0493 fold-change vs cycle 0
AATGCA,1.12 ± 0.0474 fold-change vs cycle 0,1.11 ± 0.069 fold-change vs cycle 0,1.15 ± 0.0324 fold-change vs cycle 0
AATCAA,2.03 ± 0.0966 fold-change vs cycle 0,2 ± 0.106 fold-change vs cycle 0,1.81 ± 0.125 fold-change vs cycle 0
